Assay outcomes deposited in PubChem by National Center for Advancing Translational Sciences (NCATS).
FLuc modulator = qHTS profiling assay for firefly luciferase inhibitor/activator using purifed enzyme and Km concentrations of substrates (counterscreen for miR-21 project); Luciferin 4-monooxygenase (Photinus pyralis), P08659; purified FLuc, Km substrates, luminescence inhibition; Potency, µM (titrated, usually from 57.5 µM), usual class: inhibitors; hit rate 6.9% among 360,000; AID 588342, 2011; note: nearly all actives have a fitted effect of over 55% in size
Target sequence (P08659 whole entry, looked up): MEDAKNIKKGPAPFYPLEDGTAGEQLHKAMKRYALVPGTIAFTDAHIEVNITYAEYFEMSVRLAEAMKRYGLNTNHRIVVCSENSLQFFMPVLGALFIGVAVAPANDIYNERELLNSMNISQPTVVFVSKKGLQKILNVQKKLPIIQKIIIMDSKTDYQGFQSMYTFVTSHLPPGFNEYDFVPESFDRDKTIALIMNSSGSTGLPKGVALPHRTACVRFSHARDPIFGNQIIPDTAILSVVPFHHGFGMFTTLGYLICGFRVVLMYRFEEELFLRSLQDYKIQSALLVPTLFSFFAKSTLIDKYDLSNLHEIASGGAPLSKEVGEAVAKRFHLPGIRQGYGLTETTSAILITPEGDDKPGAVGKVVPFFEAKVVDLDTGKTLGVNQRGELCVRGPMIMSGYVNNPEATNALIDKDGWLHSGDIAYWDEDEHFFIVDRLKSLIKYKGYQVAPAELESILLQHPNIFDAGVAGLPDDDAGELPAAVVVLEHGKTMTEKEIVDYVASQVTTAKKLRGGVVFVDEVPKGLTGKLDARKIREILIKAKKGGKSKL
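Biochemical qHTS of compounds, final roughly 60 µM downward over six points, against 10 nM purified firefly luciferase using Km concentrations of substrates (10 uM D-luciferin, 10 uM ATP) in Tris acetate pH 7.5 buffer; luminescence output.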
SMN2 splice enh = qHTS Assay for Enhancers of SMN2 Splice Variant Expression; HEK293 SMN2-luciferase splicing reporter, luminescence, 30-36 h; Potency, µM (titrated, usually from 46.1 µM), most hits filed as activators; hit rate 2.8% among 210,000; note: nearly all actives have a fitted effect of over 55% in size
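HEK293 cells carry an SMN2 minigene-luciferase reporter in which exon 7 inclusion puts luciferase in frame. Cells were seeded at 2000 cells/well, attached for 10-12 hours, then exposed to compounds for 30-36 hours at 37C before ONE-Glo luminescence.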
Rab9 promoter act = qHTS Assay for Rab9 Promoter Activators; AID 485297, 2010; Huh7 Rab9 promoter-luciferase reporter, luminescence, 24 h; Potency, µM (series often up to 9.22 µM), hits mostly activators; hit rate 2.8% among 320,000; note: nearly all actives have a fitted effect of over 60% in size
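Cells were plated at 1500 per well in reduced-serum medium with 10% FBS and left 2 h. Compound in DMSO was then added for 24 h at 37 °C. Reporter signal was read by luminescence after 10 min with luciferase detection reagent.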
NPC1 promoter act = qHTS Assay for NPC1 Promoter Activators. Huh7 NPC1 promoter luciferase reporter, 24 h. Potency, µM (series often up to 9.22 µM), hits mostly activators. hit rate 2.4% among 320,000; note: nearly all actives have a fitted effect of over 60% in size
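Readout is luciferase luminescence, reflecting NPC1 promoter activation in stably transfected Huh7 cells after 24 h compound exposure at 37 °C in reduced-serum medium with 10% FBS.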
ELG1 genotoxic = qHTS screen for small molecules that induce genotoxicity in human embryonic kidney (HEK293T) cells expressing luciferase-tagged ELG1 | HEK293T ELG1-luciferase reporter, luminescence, 16 h | Potency, µM (series often up to 46 µM), most hits filed as activators | hit rate 1.3% among 330,000; note: nearly all actives have a fitted effect of over 60% in size
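After overnight (16 hr) compound treatment at 37 °C, ELG1-luciferase HEK293T cells were lysed with ONE-Glo; luminescence quantified 30 min later at room temperature.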
ELG1 repair inh = qHTS screen for small molecules that inhibit ELG1-dependent DNA repair in human embryonic kidney (HEK293T) cells expressing luciferase-tagged ELG1 | hit rate 2.3% among 330,000 | HEK293T ELG1-luciferase reporter, luminescence, 16 h; DNA damage induced by 5-fluorouridine | Potency, µM (series often up to 46.1 µM), usual class: inhibitors; note: nearly all actives have a fitted effect of over 55% in size
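Quantitative HTS, concentration-response format. 2,000 cells/well co-treated with 5-fluorouridine and compound, 16 hr in 5% CO2 at 37 °C; ONE-Glo luminescence read after 30 min.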
Hits are given with their value; n = inactive; u = inconclusive; x = not tested or not shown. This is a sample that favours compounds with a hit; in the whole collection about 9.3% have one here. Calls come from the whole dose curve; as a rule, active = well fitted curve in the direction sought with a large enough effect; inconclusive = small, poorly fitted or top-dose-only effect, or another doubt; inactive = no such curve, though single readings can be large; an effect the other way counts as inactive or inconclusive.

SMILES	FLuc modulator	SMN2 splice enh	Rab9 promoter act	NPC1 promoter act	ELG1 genotoxic	ELG1 repair inh
Cc1oc(-c2ccc3c(c2)OCCO3)cc1C(=O)NCC(=O)O	n	x	n	n	n	u
COc1ccc(/C=N/Nc2nc(-c3cccnc3)nc3ccccc23)cc1OC	2.1µM	x	n	n	n	6.5µM
Cc1ccc(C)c(/C=N/Nc2ccccn2)c1	u	n	n	n	n	n
Fc1cccc(CSc2ccc(-c3ccc4c(c3)OCO4)nn2)c1	11µM	u	n	n	n	u
COc1cc(C(C(=O)NC(C)(C)C)N(Cc2ccccc2)C(=O)c2cnccn2)cc(OC)c1OC (configuration not stated)	n	n	n	n	n	n
C/C(NC(=O)c1cccc(F)c1)=C1/C(=O)C[C@@H]2[C@H]1C2(C)C	11µM	n	n	n	u	u
C[C@H]1CC[C@]2(O[C@H](CCO)C[C@@H](O)[C@@H]2O)O1	n	x	n	n	n	n
O=C(O)c1ccccc1NC(=O)C1CCCO1 (configuration not stated)	n	n	x	x	x	x
Cc1cc(/C=C(\C#N)C(=O)Nc2ccccc2)c(C)n1-c1cccnc1	1.5µM	5.6µM	2.8µM	u	n	u
CN1C(=CC=C2C=C(I)C(=O)C(I)=C2)C(C)(C)c2ccccc21	21µM	x	n	n	n	u
CCOc1ccc(N2C(=O)S/C(=C\c3cccn3C)C2=O)cc1	n	u	n	n	n	u
COc1ccc(Cl)cc1/C=C/c1ccc2cccc(O)c2n1	17µM	x	3.5µM	4µM	u	u
NC(=O)CSc1nc2scc(-c3ccc(Cl)cc3)c2c(=O)n1Cc1ccccc1	n	x	n	n	n	16µM
CCn1cc(C2C(C(=O)Nc3cc(C)ccn3)=C(C)NC3=C2C(=O)CC(C)(C)C3)c(C)n1 (configuration not stated)	n	n	n	n	n	n
Cc1noc(NS(=O)(=O)c2ccc(N/C=C\C(=O)c3ccc(Br)cc3)cc2)c1C	26.9µM	x	n	n	n	u
COc1ccc(NC(=O)c2[nH]c(C)c(C(C)=O)c2C)cc1Cl	u	n	u	n	n	u
Cc1cccc(OCCn2cc(/C=N/NC(=O)c3ccncc3)c3ccccc32)c1	u	n	n	n	n	21µM
NNC(=O)c1cc(NS(=O)(=O)c2cccs2)cc(NS(=O)(=O)c2cccs2)c1	x	x	x	x	n	n
Nc1[nH]c(N=NC(=O)c2ccccc2O)c2ccccc12	8.49µM	11.2µM	2µM	2.82µM	14.6µM	u
O=C(O)c1ccccc1C(=O)Nc1cccc([N+](=O)[O-])c1	n	x	n	n	n	n
N#C/C(=C\c1c[nH]c2ccccc12)C(=O)NC1CC1	7.57µM	x	u	3.55µM	u	u
CCNc1nc(NCC)nc(-n2nc(C)cc2C)n1	n	n	n	n	u	u
COc1cccc(/C=N/NC(=O)c2ccc3nc[nH]c3c2)c1O	19µM	x	n	n	n	n
Cc1ccc(OCC(=O)Nc2ccccc2C(N)=O)cc1	8.5µM	x	2.8µM	2.5µM	u	u
CN(c1ccccc1)c1nc2ccsc2c(=O)s1	12µM	u	3.2µM	u	13µM	u
SMILES	FLuc modulator	SMN2 splice enh	Rab9 promoter act	NPC1 promoter act	ELG1 genotoxic	ELG1 repair inh
CC(OC(=O)c1ccc2c(=O)n3c(nc2c1)CCC3)C(N)=O (configuration not stated)	n	n	n	n	n	n
Cc1ccc(Cl)c2sc(NC(=O)C3=COCCO3)nc12	19µM	x	n	n	u	u
Cc1ccc(-c2nnc(Nc3ccccc3)c3ccccc23)cc1S(=O)(=O)NCC1CCCO1 (configuration not stated)	u	n	n	n	n	20.6µM
O=C(N/N=C/c1cc(Br)cc(Br)c1O)c1ccncc1	n	n	n	n	u	u
CCc1ccccc1NC1=NCC(=O)N1Cc1ccc2c(c1)OCO2	n	n	n	n	n	u
CC(=O)/C(=N\Nc1ccc(C)cc1)N1CCOCC1	n	x	n	n	n	n
CCOc1ccc(/C=C/C(=O)c2c(O)c3ccccc3oc2=O)cc1	11µM	n	n	n	n	n
